# An excerpt weighted towards active compounds, which were near 19% of everything screened.
# IL-1B inflam inh – qHTS for Inhibitors of Inflammasome Signaling: IL-1-beta AlphaLISA Primary Screen | actives 4.7% (n = 360,000) | AID 743279, 2014 | THP-1 LPS/ATP IL-1B secretion, AlphaLISA, 16 h; active compounds read low | activity change, % at 57.5 µM; in the data active means activity change below about -50%; inconclusive means mostly about -30% to -49%; further: on the % scale 0 is the no-effect control and ±100 the full control effect
#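 THP-1 cells pretreated 1 hr with compounds (up to 57.5 uM final), then stimulated with LPS (250 ng/mL final) plus ATP (1.25 mM final); secreted IL-1B measured by AlphaLISA after 16 hr, decreased signal indicating inhibition.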
# TGFb SMAD3 inh – qHTS for Inhibitors of TGF-b; AID 588855, 2011; HepG2 CAGA-GFP TGF-b/SMAD3 reporter, GFP fluorescence, 18 h; TGF-beta stimulated, 500 pg/mL final; actives 1.2% (n = 410,000); Potency, µM (series often up to 46.1 µM), for the others: at the top dose activity, negative = inhibition, actives largely listed as inhibitors; further: potency means the concentration at half of the fitted maximal effect; on the % scale 0 is the no-effect control and ±100 the full control effect; nearly all actives have a fitted effect of over 65% in size
#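 Inhibition of TGF-beta-driven CAGA-GFP reporter expression in HEPG2 cells is measured by cellular GFP fluorescence after 18 h stimulation with 500 pg/mL recombinant TGF-beta in 1% FBS medium at 37 degrees C.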
# ASM inhibitor – Inhibitors of Secretory Acid Sphingomyelinase (S-ASM): qHTS; AID 504937, 2011; actives 0.006% (n = 340,000); placental ASM, HMU-PC fluorogenic substrate, 60 min; Sphingomyelin phosphodiesterase (Homo sapiens), P17405; Potency, µM (highest dose often 57.5 µM), for the others: at the highest dose activity change, negative = inhibition, most hits filed as inhibitors; further: potency means the concentration at half of the fitted maximal effect
# Target sequence (P17405 47-631 limits assumed): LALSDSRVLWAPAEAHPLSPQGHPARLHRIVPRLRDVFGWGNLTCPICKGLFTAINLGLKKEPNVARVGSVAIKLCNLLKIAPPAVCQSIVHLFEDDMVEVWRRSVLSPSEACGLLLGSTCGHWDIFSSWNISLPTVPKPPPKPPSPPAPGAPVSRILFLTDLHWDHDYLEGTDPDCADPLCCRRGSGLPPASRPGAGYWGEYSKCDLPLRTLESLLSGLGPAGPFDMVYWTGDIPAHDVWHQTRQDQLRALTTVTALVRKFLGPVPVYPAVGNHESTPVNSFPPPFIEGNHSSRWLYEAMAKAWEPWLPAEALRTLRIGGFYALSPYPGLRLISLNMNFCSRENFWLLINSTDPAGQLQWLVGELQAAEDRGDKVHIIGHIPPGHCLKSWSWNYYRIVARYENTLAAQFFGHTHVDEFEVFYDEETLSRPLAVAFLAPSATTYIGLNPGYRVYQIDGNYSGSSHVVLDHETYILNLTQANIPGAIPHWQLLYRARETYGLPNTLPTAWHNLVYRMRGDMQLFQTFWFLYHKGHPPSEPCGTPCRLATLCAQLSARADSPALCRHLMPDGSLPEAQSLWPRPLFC
#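 Human placenta-derived ASM preincubated with compound 10 min at room temperature, then reacted with 9 uM (final) fluorogenic HMU-PC substrate for 60 min at 37 C. Stop solution raises pH to 10; fluorescence read at Ex 386/Em 447 nm.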
# DT40 TDP1 CPT – qHTS for Inhibitors of human tyrosyl-DNA phosphodiesterase 1 (TDP1): qHTS in cells in presence of CPT; chicken DT40 Tdp1-/-;hTDP1 cells + 20 nM CPT, ATP luminescence, 48 h; Potency, µM (doses to about 46.2 µM), for the others: at the top dose activity change, negative = growth inhibition, most hits filed as inhibitors; actives 12% (n = 420,000); further: potency means the concentration at half of the fitted maximal effect; on the % scale 0 is the no-effect control and ±100 the full control effect; nearly all actives have a fitted effect of over 55% in size
#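 Cell growth measured by CellTiter-Glo luminescence after a minimum 48 h, 37 C compound exposure with 20 nM CPT in Tdp1-knockout DT40 cells stably expressing hTDP1, seeded 400/well; qHTS titration format.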
# TDP1 cell noCPT – qHTS for Inhibitors of human tyrosyl-DNA phosphodiesterase 1 (TDP1): qHTS in cells in absence of CPT | DT40 Tdp1-/- hTDP1 cells, no CPT, ATP luminescence, 48 h | Potency, µM (top dose mostly 46.2 µM), inactives show top-dose activity change, negative = growth inhibition, hits mostly inhibitors | actives 15% (n = 420,000) | AID 686978, 2013; further: potency means the concentration at half of the fitted maximal effect; on the % scale 0 is the no-effect control and ±100 the full control effect; nearly all actives have a fitted effect of over 55% in size
#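 Readout: luminescence from CellTiter-Glo after 30 min in the dark at RT. Cells: DT40 Tdp1-/- with stable hTDP1, 400/well. Exposure: compounds alone, ≥48 hr, 37 °C.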
# HepG2 viability – qHTS for Inhibitors of TGF-b: Cytotox Counterscreen; HepG2 CAGA-GFP viability, ATP luminescence, 18 h; Potency, µM (doses to about 46.1 µM), for the others: top-dose activity change, negative = cytotoxicity, usual class: cytotoxic; actives 0.76% (n = 410,000); further: potency means the concentration at half of the fitted maximal effect
#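 CellTiter-Glo luminescence gave cytotoxicity after 18 hours at 37 degrees C. The cells were HepG2 CAGA-GFP in 1% FBS DMEM, stimulated with 500 pg/mL TGF-beta after compound addition. %Activity was normalised to no-cell wells (complete cell-killing) and DMSO (no toxicity), and curves were fitted and classified.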
# The depositor's hits bear a star; ? = inconclusive; nt = not tested or not shown. Unless noted, the call rests on the fitted dose curve; in most records, active means well fitted curve in the direction sought with a large enough effect; inconclusive means small, poorly fitted or top-dose-only effect, or another doubt; inactive means no such curve, though single readings can be large; an effect the other way counts as inactive or inconclusive.
SMILES,IL-1B inflam inh,TGFb SMAD3 inh,ASM inhibitor,DT40 TDP1 CPT,TDP1 cell noCPT,HepG2 viability
O=C(/C=C\c1cn(-c2ccccc2)nc1-c1ccc2c(c1)OCCO2)N1CCOCC1,-22,-7%,-1%,?,10µM*,-15%
CCCCN1C(=O)C(CC(=O)NCc2cccc3ccccc23)CC(C(=O)N2CCCCCC2)=C1C (stereo unspecified),-55*,nt,nt,?,?,nt
O=C1C(=Cc2cn(-c3ccccc3)nc2-c2ccc(OCc3ccccc3)cc2)SC(=S)N1CCS(=O)(=O)O,34,4%,nt,29µM*,?,3%
Cc1ccc(C)c(-c2nnc(NC(=O)CCS(=O)(=O)c3ccccc3)o2)c1,6,-13%,-2%,?,?,0%
CCN(CC)S(=O)(=O)c1ccc2c3c(cccc13)C(=O)N2,50,-2%,260%,-17%,?,-1%
COc1ccc(N(CC(=O)NCCc2cccc(C)c2)S(=O)(=O)c2c(C)noc2C)cc1,-16,?,2%,?,18µM*,-19%
O=Cc1cccc(OC(=O)Nc2ccccc2)c1,nt,4%,3%,8%,?,-11%
O=[N+]([O-])c1ccccc1S(=O)(=O)NCCSCc1ccco1,-26,9%,3%,?,?,-5%
Cc1ccccc1OCC(O)CN1CCN(CC(O)COc2ccccc2C)CC1 (stereo unspecified),-12,-29%,4%,?,?,-42%
O=C(Cn1c(=O)n(Cc2ccco2)c(=O)c2ccccc21)Nc1ccc(Cl)cc1Cl,nt,-9%,nt,?,?,1%
CCOc1cccc(C2C=C(c3ccc4c(c3)OCO4)NC(c3ccccc3Cl)N2)c1O (stereo unspecified),nt,?,nt,?,11µM*,-27%
CC(C)=CCC/C(C)=C/CNC(=O)C[C@H]1C[C@H](C(=O)N2CCOCC2)[C@@]2(CCC3CCCC3)c3[nH]c4cc(CCC(=O)N(C)C)ccc4c3CCN2C1=O,?,?,-8%,5.8µM*,6.5µM*,-35%
O=C(Nc1ccc(F)cc1)Nc1ccc(S(=O)(=O)N2CCCC2)cc1,-18,?,-5%,?,?,-47%
O=C1NC[C@H](CCCCN2CCN(Cc3ccccc3)C(=O)C2=O)N(CCc2ccc(O)cc2)C1=O,22,nt,nt,-1%,-17%,nt
CCCN1CCN(C(=O)Cn2c(-c3cccs3)cc3ccccc32)CC1,nt,-2%,nt,?,?,-1%
CC(C)COc1cccc(C(=O)N(CC(=O)Nc2ccccc2C(F)(F)F)Cc2ccco2)c1,-29,?,-2%,?,18µM*,-5%
O=C(NCCCN1CCOCC1)c1cccc(S(=O)(=O)N2CCc3ccccc3C2)c1,-4,-5%,5%,?,?,-13%
CC(C)(C)C1CCc2oc3ccc(NS(=O)(=O)c4cc(Cl)ccc4Cl)cc3c2C1 (stereo unspecified),nt,?,nt,26µM*,?,-68%
CCOc1ccc(-c2cc(C(=O)N3CCN(c4cccc(C)c4)C(C)C3)c3ccccc3n2)cc1 (stereo unspecified),nt,-13%,nt,16µM*,7.3µM*,3%
O=C(/C=C/c1ccccc1)NC(=S)Nc1ccc(CN2CCOCC2)cc1,-109*,-24%,-5%,?,18µM*,0%
O/N=C(/C[n+]1csc2ccccc21)c1ccccc1,nt,-11%,nt,1.1µM*,1.1µM*,-27%
O=C(Nc1nc2ccccc2[nH]1)c1cccc(Br)c1,9,-10%,1%,?,?,-19%
CN(c1ccc(C(=O)Nc2cccnc2)cc1)S(=O)(=O)c1ccccc1,13,1%,4%,-1%,-26%,-1%
COc1ccc(Cl)c(-c2cc(C(=O)NCc3ccc(C(F)(F)F)cc3)[nH]n2)c1,-28,-27%,nt,16µM*,?,-34%
CC(C)c1ccc(NC(=O)c2cc(S(=O)(=O)NCCC3=CCCCC3)ccc2F)cc1,nt,?,nt,18µM*,18µM*,13µM*
SMILES,IL-1B inflam inh,TGFb SMAD3 inh,ASM inhibitor,DT40 TDP1 CPT,TDP1 cell noCPT,HepG2 viability
CCOC(=O)C1(CCc2ccccc2)CCN(Cc2ccn[nH]2)CC1,-17,2%,2%,?,?,-17%
COc1cc(C=CC(=O)c2cc(OC)c(OC)c(OC)c2)cc(OC)c1OC,0,11µM*,1%,5.8µM*,5.8µM*,-77%
Cc1ccc2c(c1)S/C(=C/c1ccc[n+](C)c1)N2CCO,?,-26%,-8%,3.3µM*,2.6µM*,-11%
OB(O)c1cc2ccccc2o1,nt,2%,nt,-9%,-16%,-20%
CC(C)C[C@H]1CN([C@@H](Cc2ccc(O)cc2)CN2CCC[C@@H]2CN2C(=O)C(=O)NC[C@@H]2Cc2ccccc2)C(=O)C(=O)N1CC1CCCCC1,?,?,2%,?,?,-4%
CSc1nnc2c3c4c(sc3nc(-n3nc(C)cc3C)n12)COC(C)(C)C4,5,0%,2%,?,29µM*,12%
Cc1sc2nc(CSc3ccccc3)nc(N3CCOCC3)c2c1C,-14,-21%,-3%,?,?,-2%
CC(=O)Nc1sc(N/N=C/c2ccccc2F)nc1-c1ccc(C)cc1,-1,8%,-2%,?,?,-6%
C/C(=N\Nc1nc2ccccc2nc1C)c1ccccc1O,32,-24%,-3%,0.13µM*,0.092µM*,-17%
O=C(Nc1cccc(F)c1)N1CCC2(CC1)CCN(C(=O)c1csnn1)CC2,nt,nt,nt,7%,-24%,nt
COc1cc(OC)c(NC(=O)c2c(C)oc3ncn(C)c(=O)c23)cc1Cl,nt,2%,nt,3%,-3%,-1%
Cc1ccc2oc(-c3cccc(NC(=O)c4ccccn4)c3)nc2c1,56,0%,7%,?,?,-22%
Cc1ccccc1C(=O)N1CCC(C(=O)N2CCN(c3ncccn3)CC2)CC1,34,2%,3%,2%,13%,-7%
CCOC(=O)CSc1nc2ccc(NC(=O)CSc3nnnn3Cc3ccccc3)cc2s1,24,0%,-4%,-14%,-13%,-38%
N#CC(c1ccncc1)(c1ncc(C(F)(F)F)cc1Cl)N1CCOCC1 (stereo unspecified),-77*,-10%,-3%,-4%,?,-21%
COc1ccc(-c2c[n+](CC(=O)c3ccccc3)c3n2CCCCC3)cc1,?,-11%,-1%,7.3µM*,4.1µM*,-3%
CC(C)CCc1noc(CN2CCC(C(=O)N3CCOCC3)CC2)n1,13,6%,-1%,-17%,8%,4%

# From PubChem
